Measured values taken from ChEMBL document CHEMBL3988442, “University of Dundee, Small-Polar-MMV Screening Library” (2021).
For some of these results: Potency and affinity values are given separately.

Assays:
Parameters in all cases: scale not given: direction of the effect not stated beside the values
[1] = target: Protein translocase subunit SecA (Escherichia coli (strain K12)) (UniProt P10408); assay: Assay to Identify E. coli SecA ATPase Inhibitors; assay type: functional; conditions: 30 µM
[2] = target: T1, Ubiquitin-activating enzyme e1, putative (Leishmania donovani (strain BPK282A1)) (UniProt E9BSI1); assay: Leishmania donovani Ubiquitin Activating Enzyme (LdE1); assay type: functional; conditions: 30 µM
T1 sequence (whole entry): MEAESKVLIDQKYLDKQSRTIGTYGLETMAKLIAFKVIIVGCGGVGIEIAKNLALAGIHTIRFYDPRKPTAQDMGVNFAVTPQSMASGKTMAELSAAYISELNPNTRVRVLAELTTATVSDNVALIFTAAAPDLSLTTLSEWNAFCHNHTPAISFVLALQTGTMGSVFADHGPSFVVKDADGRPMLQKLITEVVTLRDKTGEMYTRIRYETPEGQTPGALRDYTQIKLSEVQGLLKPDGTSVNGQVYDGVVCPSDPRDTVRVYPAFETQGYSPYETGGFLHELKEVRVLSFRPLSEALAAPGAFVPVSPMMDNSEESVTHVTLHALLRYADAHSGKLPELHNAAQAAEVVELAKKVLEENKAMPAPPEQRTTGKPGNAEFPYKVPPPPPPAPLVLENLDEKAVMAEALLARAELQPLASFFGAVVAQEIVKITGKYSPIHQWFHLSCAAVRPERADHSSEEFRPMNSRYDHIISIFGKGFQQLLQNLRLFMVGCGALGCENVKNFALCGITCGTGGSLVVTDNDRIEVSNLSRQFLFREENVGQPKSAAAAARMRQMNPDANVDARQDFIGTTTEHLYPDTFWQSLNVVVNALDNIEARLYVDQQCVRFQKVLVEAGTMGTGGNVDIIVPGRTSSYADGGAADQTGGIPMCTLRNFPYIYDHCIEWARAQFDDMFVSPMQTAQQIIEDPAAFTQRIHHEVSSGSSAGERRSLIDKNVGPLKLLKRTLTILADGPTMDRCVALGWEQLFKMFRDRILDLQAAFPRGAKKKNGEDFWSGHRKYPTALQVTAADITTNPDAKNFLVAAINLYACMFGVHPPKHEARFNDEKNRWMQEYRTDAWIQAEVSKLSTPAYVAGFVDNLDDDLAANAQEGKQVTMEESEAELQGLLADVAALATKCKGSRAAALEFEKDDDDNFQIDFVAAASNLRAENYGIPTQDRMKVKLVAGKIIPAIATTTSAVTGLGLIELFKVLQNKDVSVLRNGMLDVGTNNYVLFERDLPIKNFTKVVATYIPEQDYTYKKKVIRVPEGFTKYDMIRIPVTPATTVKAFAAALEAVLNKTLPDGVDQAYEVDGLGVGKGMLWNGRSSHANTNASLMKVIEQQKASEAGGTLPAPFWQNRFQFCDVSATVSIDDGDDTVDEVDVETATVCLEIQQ

[3] = target: AMP-activated protein kinase, AMPK (Homo sapiens) (UniProt P54646+O43741+P54619+Q9UGJ0+Q9Y478+Q13131+Q9UGI9); assay: AMP-dependent Kinase enzyme assay. An in vitro enzyme assay that detects ADP turnover that is directly proportional to AMPK activity. This uses naive AMPK that is activated during the assay with MK-8722; assay type: functional; conditions: 30 µM
[4] = target: Sialic acid-binding Ig-like lectin 9 (Homo sapiens) (UniProt Q9Y336); assay: Hs-Siglec9 ALPHAscreen SOP 20170721; conditions: 10 µM
Trypanosoma cruzi = assay: Trypanosoma cruzi phosphomannomutase and mannose-1-phosphate guanylyltransferase assay; assay type: functional; conditions: 10 µM
[5] = target: T2, Arginase-2, mitochondrial (Homo sapiens) (UniProt P78540); assay: in vitro enzyme assay to detect the production of urea directly proportional to the activity of Arginase II; assay type: functional; conditions: 33.3 µM; further: in the data most compounds retested in dose-response had high values
T2 sequence (whole entry): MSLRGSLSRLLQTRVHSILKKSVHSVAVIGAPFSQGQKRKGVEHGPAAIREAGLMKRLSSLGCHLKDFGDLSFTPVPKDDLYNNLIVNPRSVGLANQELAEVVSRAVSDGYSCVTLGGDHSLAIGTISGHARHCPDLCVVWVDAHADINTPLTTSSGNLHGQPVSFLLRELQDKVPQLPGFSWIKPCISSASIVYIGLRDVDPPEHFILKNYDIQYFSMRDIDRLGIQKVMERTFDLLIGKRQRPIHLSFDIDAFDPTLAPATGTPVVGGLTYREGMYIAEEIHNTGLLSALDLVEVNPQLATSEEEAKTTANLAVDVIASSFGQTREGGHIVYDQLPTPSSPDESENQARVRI

[6] = target: T3, Proteasome subunit beta (Trypanosoma cruzi) (UniProt O96673); assay: Trypanosoma cruzi proteasome chymotrypsin-like activity (TcProtChymo) assay.; further: in the data most compounds retested in dose-response had high values; assay type: functional; conditions: 9.37 µM
T3 sequence (whole entry): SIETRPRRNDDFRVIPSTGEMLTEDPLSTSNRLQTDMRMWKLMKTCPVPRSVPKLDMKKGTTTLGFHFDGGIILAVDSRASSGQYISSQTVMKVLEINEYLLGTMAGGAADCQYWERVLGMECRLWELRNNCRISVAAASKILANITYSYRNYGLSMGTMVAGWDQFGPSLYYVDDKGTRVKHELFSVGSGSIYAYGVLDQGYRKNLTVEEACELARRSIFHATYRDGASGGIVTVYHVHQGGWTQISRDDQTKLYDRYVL

Homo sapiens = species on record: Homo sapiens; assay: To identify inhibition of the IFN signalling (Jak-Stat) pathway via expression of an eGFP reporter gene under the control of an IFN-stimulated response element (ISRE) containing MxA promoter.; assay type: functional; conditions: 30 µM
[7] = target: T4, Tyrosyl-tRNA synthetase, putative (Trypanosoma cruzi (strain CL Brener)) (UniProt Q4DSP6); assay: Trypanosoma cruzi tyrosyl tRNA synthetase (TcYRS) _High Tyrosine SOP; assay type: functional; conditions: 30 µM; further: in the data most compounds retested in dose-response had high values
T4 sequence (whole entry): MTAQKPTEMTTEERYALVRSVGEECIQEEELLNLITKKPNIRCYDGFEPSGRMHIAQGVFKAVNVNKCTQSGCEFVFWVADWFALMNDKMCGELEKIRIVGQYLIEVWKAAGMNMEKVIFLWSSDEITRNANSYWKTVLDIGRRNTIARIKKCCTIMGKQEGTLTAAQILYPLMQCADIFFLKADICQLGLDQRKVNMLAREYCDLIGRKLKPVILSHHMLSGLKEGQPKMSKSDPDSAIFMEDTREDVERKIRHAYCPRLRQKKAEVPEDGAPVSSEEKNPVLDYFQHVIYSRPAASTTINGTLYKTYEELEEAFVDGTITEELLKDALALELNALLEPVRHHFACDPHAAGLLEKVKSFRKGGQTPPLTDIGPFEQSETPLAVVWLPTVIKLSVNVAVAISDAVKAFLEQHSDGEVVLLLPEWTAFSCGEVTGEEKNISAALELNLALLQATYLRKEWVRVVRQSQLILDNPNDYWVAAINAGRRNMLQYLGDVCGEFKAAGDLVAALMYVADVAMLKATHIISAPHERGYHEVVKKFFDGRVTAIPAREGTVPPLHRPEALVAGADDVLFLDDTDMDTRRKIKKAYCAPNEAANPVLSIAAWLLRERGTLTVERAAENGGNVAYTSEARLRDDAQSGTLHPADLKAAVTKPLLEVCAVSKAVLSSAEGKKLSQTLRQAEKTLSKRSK

[8] = target: T4, Tyrosyl-tRNA synthetase, putative (Trypanosoma cruzi (strain CL Brener)); assay: Trypanosoma cruzi tyrosyl tRNA synthetase (TcYRS) SOP; assay type: functional; conditions: 30 µM
[9] = target: Chromo domain-containing protein 1 (Saccharomyces cerevisiae (strain ATCC 204508 / S288c) (Baker's yeast)) (UniProt P32657); assay: ScCHD-1 Enzyme Inhibition Assay; assay type: functional; conditions: 30 µM; further: in the data most compounds retested in dose-response had high values
Sequence of Chromo domain-containing protein 1 (Saccharomyces cerevisiae (strain ATCC 204508 / S288c) (Baker's yeast)) (P32657 whole entry, the tested form may be a part): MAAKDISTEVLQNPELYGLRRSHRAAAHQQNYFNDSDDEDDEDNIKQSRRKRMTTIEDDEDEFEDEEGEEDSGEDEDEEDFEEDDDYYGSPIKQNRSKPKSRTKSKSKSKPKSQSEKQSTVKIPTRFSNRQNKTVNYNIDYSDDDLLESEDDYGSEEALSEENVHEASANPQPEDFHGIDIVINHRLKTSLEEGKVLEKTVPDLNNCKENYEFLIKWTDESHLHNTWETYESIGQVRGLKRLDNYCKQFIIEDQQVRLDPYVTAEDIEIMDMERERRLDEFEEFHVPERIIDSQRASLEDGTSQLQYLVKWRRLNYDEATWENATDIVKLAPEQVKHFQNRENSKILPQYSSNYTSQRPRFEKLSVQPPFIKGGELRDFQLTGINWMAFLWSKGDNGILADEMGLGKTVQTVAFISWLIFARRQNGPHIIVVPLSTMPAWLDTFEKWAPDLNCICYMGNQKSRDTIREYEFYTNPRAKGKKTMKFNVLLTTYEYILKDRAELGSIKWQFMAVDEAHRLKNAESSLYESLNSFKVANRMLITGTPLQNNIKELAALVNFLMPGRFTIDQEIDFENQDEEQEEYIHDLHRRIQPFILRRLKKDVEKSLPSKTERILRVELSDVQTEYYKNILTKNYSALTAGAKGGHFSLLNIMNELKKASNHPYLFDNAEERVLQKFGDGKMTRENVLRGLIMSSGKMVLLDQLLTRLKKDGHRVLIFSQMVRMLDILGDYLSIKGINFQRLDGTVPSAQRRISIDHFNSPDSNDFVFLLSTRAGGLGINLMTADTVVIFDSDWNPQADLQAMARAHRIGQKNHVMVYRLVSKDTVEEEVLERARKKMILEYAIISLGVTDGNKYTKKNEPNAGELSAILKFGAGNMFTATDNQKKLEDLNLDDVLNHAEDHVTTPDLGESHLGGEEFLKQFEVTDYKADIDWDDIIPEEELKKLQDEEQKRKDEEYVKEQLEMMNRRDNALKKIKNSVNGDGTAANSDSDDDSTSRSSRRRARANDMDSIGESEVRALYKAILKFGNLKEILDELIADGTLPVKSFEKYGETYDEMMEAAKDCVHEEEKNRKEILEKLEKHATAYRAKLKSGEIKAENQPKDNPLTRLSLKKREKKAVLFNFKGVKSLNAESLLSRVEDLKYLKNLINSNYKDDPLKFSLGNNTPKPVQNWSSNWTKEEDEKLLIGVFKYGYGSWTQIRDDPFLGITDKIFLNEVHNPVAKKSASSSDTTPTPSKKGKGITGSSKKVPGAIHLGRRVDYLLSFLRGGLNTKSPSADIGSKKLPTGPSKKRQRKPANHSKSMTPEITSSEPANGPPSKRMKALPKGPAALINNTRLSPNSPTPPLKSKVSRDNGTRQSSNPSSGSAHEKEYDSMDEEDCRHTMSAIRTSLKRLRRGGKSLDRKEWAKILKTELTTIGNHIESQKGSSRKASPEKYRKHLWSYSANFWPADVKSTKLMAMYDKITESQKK

Sequence of Protein translocase subunit SecA (Escherichia coli (strain K12)) (P10408 whole entry): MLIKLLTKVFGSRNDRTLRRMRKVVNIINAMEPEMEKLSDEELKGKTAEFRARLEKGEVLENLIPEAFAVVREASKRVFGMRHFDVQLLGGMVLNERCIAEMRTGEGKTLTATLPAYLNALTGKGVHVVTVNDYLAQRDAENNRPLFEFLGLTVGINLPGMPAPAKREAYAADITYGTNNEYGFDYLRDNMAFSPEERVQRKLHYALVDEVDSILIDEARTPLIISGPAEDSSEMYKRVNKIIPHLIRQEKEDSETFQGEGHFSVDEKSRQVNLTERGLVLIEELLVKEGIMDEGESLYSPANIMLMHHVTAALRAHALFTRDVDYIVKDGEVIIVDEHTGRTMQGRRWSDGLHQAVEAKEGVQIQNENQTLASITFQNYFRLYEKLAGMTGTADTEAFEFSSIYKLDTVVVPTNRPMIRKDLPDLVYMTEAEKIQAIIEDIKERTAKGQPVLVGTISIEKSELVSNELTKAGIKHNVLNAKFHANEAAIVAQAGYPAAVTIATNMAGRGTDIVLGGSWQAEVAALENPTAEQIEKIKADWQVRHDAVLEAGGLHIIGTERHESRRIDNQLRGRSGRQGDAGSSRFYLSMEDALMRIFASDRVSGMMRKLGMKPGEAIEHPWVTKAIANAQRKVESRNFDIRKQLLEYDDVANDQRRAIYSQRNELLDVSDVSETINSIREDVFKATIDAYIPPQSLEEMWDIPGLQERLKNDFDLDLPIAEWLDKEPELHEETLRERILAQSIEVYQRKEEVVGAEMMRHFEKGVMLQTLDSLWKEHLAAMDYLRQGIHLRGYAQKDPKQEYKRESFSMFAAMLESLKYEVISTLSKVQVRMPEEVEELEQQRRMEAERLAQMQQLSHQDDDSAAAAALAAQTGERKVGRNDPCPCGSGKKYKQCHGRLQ
Sequence of Sialic acid-binding Ig-like lectin 9 (Homo sapiens) (Q9Y336 whole entry): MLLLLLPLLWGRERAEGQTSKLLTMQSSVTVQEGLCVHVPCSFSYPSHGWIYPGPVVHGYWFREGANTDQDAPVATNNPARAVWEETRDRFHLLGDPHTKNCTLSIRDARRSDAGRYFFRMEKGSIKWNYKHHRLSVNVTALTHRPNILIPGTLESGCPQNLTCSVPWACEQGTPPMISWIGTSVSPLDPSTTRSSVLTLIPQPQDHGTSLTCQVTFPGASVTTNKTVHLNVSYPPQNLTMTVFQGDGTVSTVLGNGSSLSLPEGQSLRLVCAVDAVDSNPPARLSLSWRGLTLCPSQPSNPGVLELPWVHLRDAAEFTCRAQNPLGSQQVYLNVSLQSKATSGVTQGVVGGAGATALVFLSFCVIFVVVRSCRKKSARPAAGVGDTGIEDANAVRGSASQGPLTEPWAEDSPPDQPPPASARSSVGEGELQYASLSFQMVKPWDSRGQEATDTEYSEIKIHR

| Structure (SMILES) | Percent Effect [1] [%] | Percent Effect [2] [%] | Percent Effect [3] [%] | Percent Effect [4] [%] | Percent Effect (Trypanosoma cruzi) [%] | Percent Effect [5] [%] | Percent Effect [6] [%] | Percent Effect (Homo sapiens) [%] | Percent Effect [7] [%] | Percent Effect [8] [%] | Percent Effect [9] [%] |
| --- | --- | --- | --- | --- | --- | --- | --- | --- | --- | --- | --- |
| Cc1cnn(CC2CCCN2Cc2nnsc2Cl)c1 (configuration not stated) | -4.93 | 0 | -0.946 | -0.665 | -3.68 | -2.66 | 0.573 | 28.5 | 2.46 | -3.8 | 3.6 |
| COc1ccc(F)cc1C(C)NC(=O)Nc1nnc(C)s1 (configuration not stated) | -1.41 | 10.8 | -8.69 | 27.9 | 4.99 | 13.7 | 9.7 | 17.2 | 5.38 | 16.1 | 3.4 |
| CN(C)Cc1nnc(C2CCN(C(=O)CCc3cccs3)CC2)n1C | -3.21 | 13.5 | -7.22 | 25.4 | 4.83 | 1.43 | 12.1 | 5.64 | 6.88 | 14.6 | 72.9 |
| CNC(=O)C1Cn2ccnc2C2(CCN(Cc3cccc(C)n3)CC2)O1 (configuration not stated) | -2.65 | 2.7 | 2.26 | -4.02 | -6.35 | -8.6 | 9.41 | 0.488 | 4.32 | 10.3 | 0.265 |
| O=C([C@H]1CCCO1)N1CCCC2(CCN(Cc3ccncc3)C2=O)C1 (some centres not stated) | -1.19 | 10.4 | 3.88 | -8.92 | -7.79 | 7.1 | 11.3 | 31.4 | 3.17 | 6.41 | -8.64 |
| CCn1c(N)nc2cc(C(=O)NCCc3ccccc3C)cnc21 | -2.81 | 13.7 | 9.51 | 3.5 | 5.09 | 15 | 22.7 | 20.2 | 5.38 | 17.5 | -12.1 |
| CN(C)c1ccc(CCCNC(=O)Nc2ccc(C#N)cc2)cc1 | 1.86 | 8.11 | 2.26 | 11.1 | 3.86 | 11.4 | 15.7 | 72 | 5.82 | 14.6 | -5.31 |
| c1ccc(-c2noc(CN3CCOC(Cn4cccn4)C3)n2)nc1 (configuration not stated) | -0.328 | 0 | 4.78 | 8.36 | 0.188 | -1.53 | 3.51 | 6.16 | -0.49 | -2.44 | 4.99 |
| Cn1ccc(C(=O)NC2CCN(c3ncccn3)CC2)cc1=O | -2.08 | 13.5 | -7.39 | 7.92 | -0.0943 | 0.401 | 9.73 | 5.6 | 1.48 | 11.1 | -9.93 |
| O=c1cc2c(nn1CN1CCN(c3cccc(Cl)c3)CC1)CCC2 | -3.06 | 6.67 | 0.948 | 5.21 | 0.589 | -6.87 | 19 | 4.05 | 6.35 | 12.8 | -2.65 |
| CC(=O)N(Cc1ncc(C)o1)C1CCN(Cc2noc(C)n2)C1 (configuration not stated) | -3.16 | 26 | -5.5 | -2.16 | 6.76 | -3.16 | 11.9 | 1.88 | 8.57 | 30.6 | 2.25 |
| CC(C)N1CC(C(=O)NCCOc2ccc3c(c2)OCO3)CC1=O (configuration not stated) | 0.716 | 21.1 | -0.48 | -5.15 | 3.64 | 2.16 | 12.1 | 4.59 | 8.37 | 23.5 | -9.09 |
| Cc1nc(CN2CCC3(CCCN(Cc4cnn(C)c4)C3)C2=O)cs1 (configuration not stated) | 2.6 | 10.7 | -6.96 | 4.34 | -5.79 | -57.2 | 10.3 | -6.36 | 3.12 | 10 | -5.7 |
| CC(NC(N)=O)C(=O)N1CCCN(Cc2nccn2C(C)C)CC1 (configuration not stated) | -1.61 | 1.27 | 7.49 | 0.743 | -1.13 | -4.09 | 2.74 | -2.71 | 0 | 2.53 | -3.12 |
| Fc1ccc(-c2cnc(CN3CCCC3Cn3cccn3)o2)cc1 (configuration not stated) | -4.06 | 7.59 | -2.14 | -12.9 | -4.82 | 7.22 | 12.7 | 24.8 | 2.46 | 13.9 | -1.62 |
| CC(C)c1nc2n(n1)CC(NCc1nc(-c3cccnc3)no1)CC2 (configuration not stated) | -3.79 | 2.6 | -1.93 | -12.6 | 5.78 | -2.74 | 11.1 | -3.81 | 3.81 | 11.8 | -23.3 |
| O=C(c1ccc2c(c1)COC2)N1CCN(CC2CC2)CC1 | -2.51 | 5.06 | -1.47 | 8.43 | -0.283 | -1.52 | -2.21 | 0.542 | 4.43 | -1.27 | 1.49 |
